High-throughput results from PubChem.
Tg IFNy HTS = T. gondii growth inhibition under IFN-gamma. Toxoplasma gondii growth in IFN-gamma-treated host cells; active compounds read low. activity change, negative = inhibition, % (concentration not given with the values). hit rate 3.8% among 69,000. AID 1259416; in the data active means activity change below about -70%, passing the limit was not always enough;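 further: host cells are HeLa cells infected with Toxoplasma gondii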
An asterisk follows results filed as active; ! = a repeat was not active. The sample as a whole holds a higher share of hits than the screen did.

SMILES	Tg IFNy HTS
CCN1CCCC1CNC(=O)C(C)n1c2ccccc2c2cnn(C)c(=O)c21 (stereo not given)	190
COc1ccc(S(=O)(=O)N2CCC(c3n[nH]c(=O)cc3-c3cc(C)no3)CC2)cc1	-21
CC1CCN(S(=O)(=O)c2ccc3c(c2)CCC(=O)N3CC(=O)Nc2cccnc2)CC1	-9
CCCN1C(=O)CCc2cc(NC(=O)c3cc(F)cc(F)c3)ccc21	-52
CCCCS(=O)(=O)N1CCC2(CC2C(=O)N(C)Cc2ccccn2)C1 (stereo not given)	114
Cn1cc(-c2cnc(Nc3ccccc3)nc2)cc1C(=O)NCCO	116
CC(C)CN1C(=O)CCc2cc(NS(=O)(=O)c3ccc(F)c(F)c3)ccc21	-64
CCc1ccccc1-c1cccc(N2CCNCC2)n1	-6
CCn1c(=O)c(C(=O)Nc2cccc(C)n2)c(O)c2ccccc21	74
Cc1ccc(C2(O)CCN(Cc3cccc(-n4cccn4)c3)CC2)nc1	-1
CC(=O)O[C@@H]1CC2C(C)(C)[C@H](O)CC[C@]2(C)C2CC[C@@]3(C)[C@H](c4ccoc4)OC(=O)C4OC43[C@@]21C (stereo not given in full)	-71*
COC(=O)c1cc2n(n1)CCCN(C(=O)c1snnc1C)C2	32
Nc1ccnc(N2CCC(CO)(Cc3ccccc3Cl)CC2)n1	-20
c1cc(-c2nccn2CCN2CCCCC2)cc(-n2cccn2)c1	1
Cc1cccc(NC(=O)C(=O)NCCc2csc(-c3ccc(F)cc3)n2)c1	-38
CC1(C(=O)N2CCOCC2)CN(Cc2ccsc2)CCO1 (stereo not given)	0
Cc1ccn2c(CN3CCC(Oc4ccccc4F)CC3)c(C)nc2c1	-56
Cc1cc(F)ccc1S(=O)(=O)NCCc1sc(-c2ccc(Cl)cc2)nc1C	362
COc1ccc(-n2c(C)c3c(OC)cccc(=O)c3c2C)cc1	-6
O=c1cc(-c2ccccc2)oc2cc(O)c(O)c(O)c12	-77*!
CC1=NN(C2CCS(=O)(=O)C2)C(=O)C1(Sc1ccccc1)Sc1ccccc1 (stereo not given)	-93*
O=C(Nc1ccc(F)cc1)Nc1nc(SCc2ccc(F)cc2)ns1	-110*
COc1ccc(CN(C)C[C@@H]2OCCCC[C@H](C)Oc3ccc(NC(=O)C4CCCCC4)cc3C(=O)N([C@@H](C)CO)C[C@@H]2C)cc1	93
CC(C)N1CCC2(CC1)CC(NCc1cccs1)c1ccccc1O2 (stereo not given)	-8
COc1ccccc1-c1cc(NC(=O)c2cc3cc(C)ccc3o2)n(C)n1	-3
SMILES	Tg IFNy HTS
C(=C\c1cccc(N2CCNCC2)c1)/c1ccccc1	3
CCc1noc(-c2c(O)c3cc(F)ccc3n(C)c2=O)n1	29
CCc1ccc(S(=O)(=O)Nc2ccc3c(c2)CCC(=O)N3CC(C)C)cc1	-90*
O=C(NCc1cccnc1)c1ccccc1NS(=O)(=O)c1cccs1	28
Cc1cccc(-c2nnc(-c3nc(Nc4ccc(F)cc4)c4ccccc4n3)o2)c1	73
COc1ccc(S(=O)(=O)N(Cc2nc(-c3ccccc3)oc2C)c2ccccc2OC)cc1	-59
C=C1SC(Nc2c(C)cccc2C)=NC12CCCCC2	-81*
COc1ccc(CCN(C)CCc2ccc(OC)c(OC)c2)cc1OC	5
COCCN1CCc2ncc(CN(C)Cc3ccco3)n2CC1	-15
CCOC(=O)c1cnc(-c2ccccc2)nc1Nc1ccc(C)cc1	2
C[C@H]1CCCCO[C@@H](CN(C)C(=O)C2CCCCC2)[C@@H](C)CN([C@@H](C)CO)C(=O)c2cc(NS(=O)(=O)c3ccccc3)ccc2O1	-31
Cc1ccc(OCC(=O)NCCc2sc(-c3ccc(Cl)cc3)nc2C)cc1	-76*
Cc1ncc(C(=O)N2CCC3(CN(C)C(=O)O3)C2)c(-c2ccccc2)n1 (stereo not given)	57
CC(=O)Nc1ccc(-c2nc(-c3cc(C)ccc3C)co2)cc1	156
CCc1ccccc1S(=O)(=O)N1CCc2nc(-c3cccc(OC)c3)sc2C1	-91*
COCCCNC(=O)Cn1nnc(-c2ccc(NC(=O)c3cccnc3)cc2)n1	-6
O=C(NCc1nc(-c2ccccc2)no1)c1cnn(-c2ccc(F)cc2)c1	17
Cc1ncc(C)c(N2CC[C@@H](N3CCN(CCc4ccccc4)CC3)[C@H](O)C2)n1	-10
CC(=O)Nc1ccc(NC(=O)CN2C(=O)CCc3cc(S(=O)(=O)N4CCC(C)CC4)ccc32)cc1	23
CCOc1ccc(-c2nc3c(s2)CN(S(=O)(=O)c2cccc(F)c2)CC3)cc1	33
CCOc1ccccc1CN(C(=O)c1cccnc1NC)C1CC1	1
C#C[C@]1(O)CCC2C3CCC4=CC(=O)CC[C@@H]4C3CC[C@@]21C (stereo not given in full)	-81*
Cc1cc(C)cc(NC(=O)CC2SCCNC2=O)c1 (stereo not given)	79
Fc1cccnc1O[C@@H]1CC[C@@H]2[C@@H]1OCCN2c1ncccn1	-11
Cc1nn(C(C)C)cc1S(=O)(=O)NCCCn1ccnc1C	3
SMILES	Tg IFNy HTS
CCc1nc([C@H]2CN(C)C[C@@H]2C(=O)NCc2ccccc2OC)c(C)[nH]1	-1
CC(C)(C)OC(=O)N1CCCN(C(=O)Nc2ccc(C(F)(F)F)cc2)CC1	-86*
COC(=O)c1c(NCc2cc(F)cc(F)c2)c2cccc(Cl)c2[nH]c1=O	-98*
CC(=O)N1CCCn2nc(C(=O)O)cc2C1	15
CN(CCCc1cnn(C)c1)Cc1cc2ccc(F)cc2[nH]c1=O	-7
O=C(c1ccc(-c2cccs2)s1)c1ccc(F)cc1F	151
C(=C/c1ccc2ccccc2n1)/c1ccc2c(c1)OCO2	-94*
CCc1nnc(CN(CC)C(=O)c2ccc(-n3nc(C)cc3C)cc2)o1	7
CC(C)(C)CC(C)(C)c1ccc(O)c(-n2nc3ccccc3n2)c1	-5
Cc1ccc(CNC(=O)c2ccc(-c3nc(CN4CCc5ccccc54)c(C)o3)cc2)cc1	72
CCCc1cnc(C)nc1N1C[C@@H]2[C@H](C1)[C@H]1CC[C@@H]2O1	-53
COc1ccc(CC(=O)Nc2ccc(-c3nc(Cn4nc(C)cc4C)c(C)o3)cc2)cc1	-33
Cc1cnccc1-c1cn(C)nc1-c1cccc(CNC(=O)Cc2cccnc2)c1	-19
COc1ccc(-c2csc(C(N)=O)c2)cn1	-20
O=C(O)CN1CCC2(CC2C(=O)Nc2cccc(F)c2)C1 (stereo not given)	0
CN(C)CC(=O)N1CCCn2cnc(CNc3ncccn3)c2C1	14
Cc1nc(-c2cnccn2)sc1C(=O)Nc1ccc(N2CCOCC2)cc1	36
Nc1nc(NCC2CCC(CNS(=O)(=O)c3cccc4ccccc34)CC2)nc2ccccc12 (stereo not given)	-77*!
O=C(c1ccc(F)cc1)N1c2ccccc2Sc2ccc(C(F)(F)F)cc21	-76*
COCCN1C(=O)N(Cc2cccc3ccccc23)C(=O)C12CCN(Cc1ccsc1)CC2	-65
CN(C)C(=O)[C@@]12CCCN(c3ncccn3)[C@H]1CN(Cc1cccc(Cl)c1)C2	4
Cc1ccc(C(=O)N2CC(=O)N(C3CCCCC3)CC(OCc3ccccc3)C2)cn1 (stereo not given)	9
CN(C)C1CCN(C(=O)c2cc(-c3cnc(-c4cccc(F)c4)nc3)cn2C)CC1	-25
O=S(=O)(c1cn[nH]c1)N1CCC(c2cncc(-c3cccc(F)c3)n2)CC1	-28
COCC1c2nnn(C)c2CCN1C(=O)Cc1ccc(F)cc1C (stereo not given)	-6
